Screening data deposited in PubChem BioAssay by National Center for Advancing Translational Sciences (NCATS).
Sampled rows, rich in hits. Any-hit rate of the full collection: about 21%.
HCV inh: qHTS Assay for Inhibitors of Hepatitis C Virus (HCV); Potency, µM (doses to about 41.8 µM), hits mostly inhibitors; Huh7.5.1 HCVcc-Cre infection, luciferase reporter, 44 h; actives 3.4% (n = 340,000); AID 651820, 2012
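Cells seeded at 1,000/well and cultured 4 h, then compounds added followed by HCVcc-Cre virus (~0.5 moi). After 44 h further culture, luciferase substrate was added, plates held 15 min at room temperature, and luminescence read for 15 sec.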
Pf growth 96h: Primary qHTS for delayed death inhibitors of the malarial parasite plastid, 96 hour incubation. Potency, µM (doses to about 28.7 µM), most hits filed as inhibitors. actives 6.9% (n = 320,000). P. falciparum luciferase reporter growth, 96 h
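Luminescence readout: decreased luciferase signal marks inhibited growth of reporter-expressing P. falciparum in infected red cells (2% hematocrit, 0.05% parasitemia final), exposed to compound two generations (96 h, 37 C, 5% CO2).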
CHX counter: Cycloheximide Counterscreen for Small Molecule Inhibitors of Shiga Toxin. cell reporter, cycloheximide protein synthesis inhibition counterscreen. max response, %. actives 12% (n = 300,000); in the data active = max response mostly above about 13%, no sharp cut-off; inactive = mostly below about 14%; also: read at 38.3 µM for the half of the compounds with a filed dose
Shiga inhibitor: A qHTS for Small Molecule Inhibitors of Shiga Toxin; inhibition, % at 38.7 µM; actives 9.2% (n = 290,000); Vero cells, Shiga toxin protein synthesis inhibition reporter; in the data active = inhibition mostly above about 28%, no sharp cut-off; inactive = mostly below about 43%
Pf growth 48h: Primary qHTS for delayed death inhibitors of the malarial parasite plastid, 48 hour incubation. P. falciparum luciferase growth in erythrocytes, 48 h. Potency, µM (highest dose often 28.7 µM), usual class: inhibitors. actives 5.9% (n = 310,000)
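In quantitative HTS format, infected erythrocytes bearing luciferase-reporter parasites were treated for a single generation at 37 C. Luminescence after adding detection reagent served as the growth measure.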
HCMV antiviral: qHTS Assay for inhibitors of the human cytomegalovirus (HCMV); HFF cells, HCMV-luciferase reporter, 72 h; active compounds read low; activity change, negative = inhibition, % at 57.5 µM; actives 4.5% (n = 410,000); in the data active = activity change below about -60%; inconclusive = no clear call, values can overlap the other calls; inactive = above about -39%
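Two-dose cell screen: HFF monolayers treated with compounds and infected with luciferase-expressing HCMV at 1 PFU/cell, 72 h at 37C, then lysed for luciferase measurement.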
A number is an active result; n = inactive; u = inconclusive; x = no result shown; + = active, no number; [ ] = another dose, or the depositor's remark. Unless noted, calls follow the shape of the dose curve; as a rule, active = well fitted inhibition curve with a large enough effect; inconclusive = small, poorly fitted or top-dose-only effect, or another doubt; inactive = no such curve, though single readings can be large or run the other way.

SMILES | HCV inh | Pf growth 96h | CHX counter | Shiga inhibitor | Pf growth 48h | HCMV antiviral
CC1CCCN(C2=NC(=O)/C(=C/c3cn(-c4ccccc4)nc3-c3cccc(S(=O)(=O)N(C)C)c3)S2)C1 (stereo unspecified) | u | 1.65µM | n | n | u | n
Cc1ccccc1-c1nnc(NC(=O)c2ccc(N3C(=O)CCC3=O)cc2)s1 | n | 9.28µM | n | n | n | n
CN(C)c1ccc(CNC(=O)CN2C(=O)CCn3nc(-c4cn(C)c5ccccc45)cc32)cc1 | x | x | x | x | x | n
O=C(NNS(=O)(=O)c1ccccc1)c1cccc([N+](=O)[O-])c1 | n | n | n | x | u | n
COc1cccc(OCc2nnc(-c3cccs3)o2)c1 | x | n | 33.2 | 32.5 | n | -77.3
CC1CC(C)C[N+](=C2C=C(N3CCCC3)CC(C)(C)C2)C1 (stereo unspecified) | 3.55µM | u | n | n | 0.37µM | -102.5
Cc1ccc(NC(=O)Cc2ccc(-n3c(C)nc4cccnc43)cc2)c(Cl)c1 | x | x | x | x | x | +
CCCCNC(=O)c1cnc2n(c1=O)CCS2 | n | n | n | n | n | n
CC1CCC2(CC1)NC(=O)N(CC(=O)N1c3ccccc3CC1C)C2=O (stereo unspecified) | n | x | x | x | x | -71
COc1ccc(C/C(C)=N\NC(=O)c2cn(C)c3ccccc23)cc1OC | n | n | n | n | n | n
CC1CC=CC2C1C(=O)N(Cc1ccccc1)C2c1ccc(F)c(Br)c1 (stereo unspecified) | x | x | n | 32 | x | x
NC(=O)c1ccsc1NC(=O)c1coc2ccccc2c1=O | n | n | 23.7 | 103.7 | n | n
CCOc1ccccc1OC(=O)c1cc2ccccc2oc1=O | n | u | n | n | n | n
COc1cc2c(cc1OC)CN(C(=O)Nc1ccccc1)CC2 | n | n | n | n | n | u
N/C(=N\OC(=O)c1ccc([N+](=O)[O-])cc1)c1ccc(Br)cc1 | u | n | n | x | n | n
CCCCCCn1c(N(CC)CC)nc2c1c(=O)[nH]c(=O)n2C | n | 1.9µM | n | n | n | n
CCCCn1c(/N=C/c2c[nH]c3ccccc23)nc2ccccc21 | n | n | n | n | u | n
CC(C)c1nnc(NC(=O)c2ccc(N3C(=O)CCC3=O)cc2)s1 | n | n | n | n | n | n
Cc1ccc(NC(=O)C(c2ccccc2)N2CCN(CC(=O)NC3CC3)CC2)cc1 (stereo unspecified) | n | u | x | x | 13.1µM | n
CN(C)c1ccc(C(C#N)c2ccccc2)nn1 (stereo unspecified) | u | n | n | n | n | n
CC1(C)Cc2ccccc2C(Nn2cnnc2)=N1 | n | n | n | n | x | n
CCS(=O)(=O)Nc1ccc(C2=NN(C(=S)Nc3ccccc3)C(c3ccco3)C2)cc1 (stereo unspecified) | u | u | 18 | n | u | n
Cc1ccc(NC(=O)CCNC(=O)c2ccc(Cl)cc2)cc1C | n | n | n | n | n | n
COc1cccc(C2CN(c3ccc(F)cc3F)N=C2c2cccs2)c1OC (stereo unspecified) | n | 11.7µM | n | n | 5.86µM | n
COc1cc(/C=N/O)cc(Cl)c1OC | n | n | n | n | n | n
SMILES | HCV inh | Pf growth 96h | CHX counter | Shiga inhibitor | Pf growth 48h | HCMV antiviral
COc1ccc(CN2CCN(C(=O)c3ccco3)CC2)c(OC)c1OC | n | x | x | x | x | n
O=C(Cc1ccc(Br)cc1)NNC(=O)Nc1ccc(Cl)cc1 | n | n | n | n | n | n
N#CCc1ccc(NC(=O)c2ccc(CN3CCc4ccccc4C3)cc2)cc1 | 2µM | 8.3µM | n | n | u | n
CCOC(=O)c1cc(OC(=O)c2ccc(C)cc2)n(-c2ccccc2)n1 | x | x | x | x | x | n
COc1ccc(/C=C/C(=O)Nc2cc(C)on2)cc1 | n | n | 42.2 | 107.4 | u | n
CN(Cc1ccccc1)c1nc(N)nc(Cl)c1C=O | 3.98µM | u | n | n | u | n
COc1ccc(NC(=S)N2CCN(c3ccccn3)CC2)cc1 | n | u | n | n | n | u
